# PubChem BioAssay (NCI)
# The panel holds about 79,000 compounds, 15% with a hit somewhere; the sample as a whole holds those more often. A number with no mark means an inactive call. The source made the active and inactive calls. Rule as the data show it: active = growth inhibition above about 70%; inactive = the rest.
# Columns and labels:
# [1] = NCI Yeast Anticancer Drug Screen. Data for the rad52 strain (AID 147);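 also: 0% = growth of vehicle-treated control cultures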; settings: S. cerevisiae rad52 mutant growth inhibition, hits give high values
# In short: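 Genetically altered yeast (DNA damage repair defect) treated with compound; inhibition calculated relative to vehicle.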
# [2] = NCI Yeast Anticancer Drug Screen. Data for the wt1 strain (AID 149);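 also: 0% = growth of vehicle-treated wt1 cultures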; settings: S. cerevisiae wt1 strain (SPY 50644) growth inhibition, hits give high values
# In short: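 Compounds are added to wt1 yeast cultures. Growth is then measured. Inhibition is expressed relative to vehicle-treated controls.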
# [3] = NCI Yeast Anticancer Drug Screen. Data for the rad50EPP+ strain (AID 151);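 also: 0% = growth of vehicle-treated control cultures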; settings: S. cerevisiae rad50 mutant strain, hits give high values
# In short: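 Strain rad50EPP+; compound exposure; % growth inhibition vs vehicle.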
# [4] = NCI Yeast Anticancer Drug Screen. Data for the mgt1 strain (AID 153); settings: S. cerevisiae mgt1 mutant growth inhibition, hits give high values
# In short: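 Read-out: yeast growth inhibition vs vehicle control. Strain mgt1, drawn from a panel altered in DNA damage repair or cell cycle control.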
# [5] = NCI Yeast Anticancer Drug Screen. Data for the rad50 strain (AID 155);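 also: 0% = growth of vehicle-only cultures of the same strain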; settings: S. cerevisiae rad50 strain growth inhibition, hits give high values
# In short: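 Inhibition values express reduced yeast growth in compound-treated cultures relative to vehicle-treated controls.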
# [6] = NCI Yeast Anticancer Drug Screen. Data for the mec2-1 strain (AID 157); settings: S. cerevisiae mec2-1 strain, hits give high values
# In short: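 Cells of the genetically defined mec2-1 yeast strain are incubated with test compound. Inhibition of growth is calculated against vehicle-treated controls.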
# [7] = NCI Yeast Anticancer Drug Screen. Data for the rad14 strain (AID 159);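 also: 0% = growth of vehicle-treated control cultures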; settings: S. cerevisiae rad14 strain growth inhibition, hits give high values
# In short: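 A mutant yeast strain defective in DNA damage repair is treated with compound; inhibition of its growth is scored against untreated, vehicle-exposed cultures.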
# [8] = NCI Yeast Anticancer Drug Screen. Data for the sgs1 mgt1 strain (AID 161);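 also: 0% = growth of cultures given vehicle only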; settings: S. cerevisiae sgs1 mgt1 strain, hits give high values
# In short: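 Test agents were incubated with a DNA-repair-mutant yeast strain. Growth was then read and compared against vehicle-treated controls.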
# [9] = NCI Yeast Anticancer Drug Screen. Data for the CLN2oe strain (AID 163);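 also: 0% = growth of vehicle-only control cultures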; settings: S. cerevisiae CLN2oe strain, hits give high values
# In short: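 Strain altered in cell-cycle control, incubated with compound; growth compared to solvent-treated controls.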
# [10] = NCI Yeast Anticancer Drug Screen. Data for the cln2 rad14 strain (AID 165);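 also: 0% = growth equal to vehicle treated cultures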; settings: S. cerevisiae cln2 rad14 strain, hits give high values
# In short: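 The screen exposed genetically defined yeast (cln2 rad14) to test compounds and scored growth inhibition relative to vehicle-treated controls.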
# [11] = NCI Yeast Anticancer Drug Screen. Data for the bub3 strain (AID 167); settings: S. cerevisiae bub3 mutant strain, hits give high values
# In short: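 Steps: expose the mutant yeast strain to compound; grow alongside vehicle-treated cultures; measure growth; express inhibition against the vehicle cultures.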
# [12] = NCI Yeast Anticancer Drug Screen. Data for the wt2 strain (AID 169);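 also: 0% = growth of vehicle-treated yeast cultures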; settings: S. cerevisiae wt2 strain growth inhibition, hits give high values
# In short: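 Steps: yeast strain treated with compound; growth recorded; inhibition calculated relative to cultures given vehicle alone.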
# [13] = NCI Yeast Anticancer Drug Screen. Data for the mlh1 strain (AID 171);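 also: 0% = growth of vehicle-treated control cultures of the same strain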; settings: S. cerevisiae mlh1 strain growth inhibition, hits give high values
# In short: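 Yeast screen: mutant strain plus compound, growth scored against vehicle control wells.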
# [14] = NCI Yeast Anticancer Drug Screen. Data for the sgs1 strain (AID 173);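 also: 0% = growth of vehicle-only control cultures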; settings: S. cerevisiae sgs1 mutant, hits give high values
# In short: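 Inhibition of yeast growth served as the measure. The mutant strain was treated with each compound, and growth was normalised to cultures receiving vehicle alone.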
# [15] = NCI Yeast Anticancer Drug Screen. Data for the mlh1 rad18 strain (AID 175); settings: S. cerevisiae mlh1 rad18 strain growth inhibition, hits give high values
# In short: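 Compound-treated yeast growth, normalised to vehicle controls. Strain bears defined DNA repair mutations.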
# [16] = NCI Yeast Anticancer Drug Screen. Data for the rad18 strain (AID 177); settings: S. cerevisiae rad18 mutant growth inhibition, hits give high values
# In short: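 Inhibition values reflect reduced yeast growth compared with vehicle-treated controls, using a strain engineered with a DNA damage repair defect.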
# [17] = at 5.0 µM (retest, dose inferred, filed as 0.5)
# [18] = at 50.0 µM (retest, dose inferred, filed as 5.0)
compound,measurement,setting,value
COc1ccc(C(=O)Oc2ccccc2Br)cc1,growth inhibition,[1]; at 1.2 µM,5%
same,growth inhibition,[1]; at 3.7 µM,6%
same,growth inhibition,[1]; at 11.0 µM,3%
same,growth inhibition,[1]; at 33.0 µM,19%
same,growth inhibition,[1]; at 100.0 µM,44%
same,growth inhibition,[2]; at 1.2 µM,-5%
same,growth inhibition,[2]; at 3.7 µM,-7%
same,growth inhibition,[2]; at 11.0 µM,-10%
same,growth inhibition,[2]; at 33.0 µM,-10%
same,growth inhibition,[2]; at 100.0 µM,-3%
same,growth inhibition,[3]; at 1.2 µM,13%
same,growth inhibition,[3]; at 3.7 µM,22%
same,growth inhibition,[3]; at 11.0 µM,26%
same,growth inhibition,[3]; at 33.0 µM,35%
same,growth inhibition,[3]; at 100.0 µM,62%
same,growth inhibition,[4]; at 1.2 µM,-8%
same,growth inhibition,[4]; at 3.7 µM,-5%
same,growth inhibition,[4]; at 11.0 µM,-7%
same,growth inhibition,[4]; at 33.0 µM,-5%
same,growth inhibition,[4]; at 100.0 µM,25%
same,growth inhibition,[5]; at 1.2 µM,8%
same,growth inhibition,[5]; at 3.7 µM,7%
same,growth inhibition,[5]; [17],5%
same,growth inhibition,[5]; at 11.0 µM,8%
same,growth inhibition,[5]; at 33.0 µM,28%
same,growth inhibition,[5]; [18],64%
same,growth inhibition,[5]; at 50.0 µM,6.6%
same,growth inhibition,[5]; at 100.0 µM,62%
same,growth inhibition,[6]; at 1.2 µM,-5%
same,growth inhibition,[6]; at 3.7 µM,-8%
same,growth inhibition,[6]; [17],-20%
same,growth inhibition,[6]; at 11.0 µM,-10%
same,growth inhibition,[6]; at 33.0 µM,-7%
same,growth inhibition,[6]; [18],8%
same,growth inhibition,[6]; at 50.0 µM,5.05%
same,growth inhibition,[6]; at 100.0 µM,20%
same,growth inhibition,[7]; at 1.2 µM,3%
same,growth inhibition,[7]; at 3.7 µM,-1%
same,growth inhibition,[7]; at 11.0 µM,-1%
same,growth inhibition,[7]; at 33.0 µM,10%
same,growth inhibition,[7]; at 100.0 µM,39%
same,growth inhibition,[8]; [17],0%
same,growth inhibition,[8]; [18],78% (active)
same,growth inhibition,[8]; at 50.0 µM,36.1%
same,growth inhibition,[9]; at 1.2 µM,-4%
same,growth inhibition,[9]; at 3.7 µM,-12%
same,growth inhibition,[9]; at 11.0 µM,-18%
same,growth inhibition,[9]; at 33.0 µM,-14%
same,growth inhibition,[9]; at 100.0 µM,9%
same,growth inhibition,[10]; [17],0%
same,growth inhibition,[10]; [18],16%
same,growth inhibition,[10]; at 50.0 µM,-16.3%
same,growth inhibition,[11]; at 1.2 µM,3%
same,growth inhibition,[11]; at 3.7 µM,2%
same,growth inhibition,[11]; [17],18%
same,growth inhibition,[11]; at 11.0 µM,-2%
same,growth inhibition,[11]; at 33.0 µM,5%
same,growth inhibition,[11]; [18],75% (active)
same,growth inhibition,[11]; at 50.0 µM,32.4%
same,growth inhibition,[11]; at 100.0 µM,19%
same,growth inhibition,[12]; at 1.2 µM,-5%
same,growth inhibition,[12]; at 3.7 µM,-13%
same,growth inhibition,[12]; at 11.0 µM,-11%
same,growth inhibition,[12]; at 33.0 µM,-10%
same,growth inhibition,[12]; at 100.0 µM,0%
same,growth inhibition,[13]; at 1.2 µM,-1%
same,growth inhibition,[13]; at 3.7 µM,0%
same,growth inhibition,[13]; at 11.0 µM,-2%
same,growth inhibition,[13]; at 33.0 µM,8%
same,growth inhibition,[13]; at 100.0 µM,39%
same,growth inhibition,[14]; at 1.2 µM,-18%
same,growth inhibition,[14]; at 3.7 µM,-13%
same,growth inhibition,[14]; at 11.0 µM,-11%
same,growth inhibition,[14]; at 33.0 µM,3%
same,growth inhibition,[14]; at 100.0 µM,36%
same,growth inhibition,[15]; [17],5%
same,growth inhibition,[15]; [18],90% (active)
same,growth inhibition,[15]; at 50.0 µM,7.85%
same,growth inhibition,[16]; at 1.2 µM,1%
same,growth inhibition,[16]; at 3.7 µM,2%
same,growth inhibition,[16]; at 11.0 µM,1%
same,growth inhibition,[16]; at 33.0 µM,10%
same,growth inhibition,[16]; at 100.0 µM,53%
O=Cc1ccc2c(c1)C(=O)c1ccccc1C2=O,growth inhibition,[1]; at 1.2 µM,4%
same,growth inhibition,[1]; at 3.7 µM,11%
same,growth inhibition,[1]; at 11.0 µM,33%
same,growth inhibition,[1]; at 33.0 µM,79% (active)
same,growth inhibition,[1]; at 100.0 µM,92% (active)
same,growth inhibition,[2]; at 1.2 µM,1%
same,growth inhibition,[2]; at 3.7 µM,-1%
same,growth inhibition,[2]; at 11.0 µM,7%
same,growth inhibition,[2]; at 33.0 µM,18%
same,growth inhibition,[2]; at 100.0 µM,31%
same,growth inhibition,[3]; at 1.2 µM,0%
same,growth inhibition,[3]; at 3.7 µM,5%
same,growth inhibition,[3]; at 11.0 µM,33%
same,growth inhibition,[3]; at 33.0 µM,73% (active)
same,growth inhibition,[3]; at 100.0 µM,83% (active)
same,growth inhibition,[4]; at 1.2 µM,0%
same,growth inhibition,[4]; at 3.7 µM,9%
same,growth inhibition,[4]; at 11.0 µM,9%
same,growth inhibition,[4]; at 33.0 µM,33%
same,growth inhibition,[4]; at 100.0 µM,55%
same,growth inhibition,[5]; at 1.2 µM,2%
same,growth inhibition,[5]; at 3.7 µM,16%
same,growth inhibition,[5]; [17],-11%
same,growth inhibition,[5]; at 11.0 µM,44%
same,growth inhibition,[5]; at 33.0 µM,80% (active)
same,growth inhibition,[5]; [18],57%
same,growth inhibition,[5]; at 50.0 µM,77.6% (active)
same,growth inhibition,[5]; at 100.0 µM,91% (active)
same,growth inhibition,[6]; at 1.2 µM,0%
same,growth inhibition,[6]; at 3.7 µM,7%
same,growth inhibition,[6]; [17],6%
same,growth inhibition,[6]; at 11.0 µM,12%
same,growth inhibition,[6]; at 33.0 µM,21%
same,growth inhibition,[6]; [18],21%
same,growth inhibition,[6]; at 50.0 µM,30.8%
same,growth inhibition,[6]; at 100.0 µM,34%
same,growth inhibition,[7]; at 1.2 µM,0%
same,growth inhibition,[7]; at 3.7 µM,-3%
same,growth inhibition,[7]; at 11.0 µM,10%
same,growth inhibition,[7]; at 33.0 µM,23%
same,growth inhibition,[7]; at 100.0 µM,37%
same,growth inhibition,[8]; [17],5%
same,growth inhibition,[8]; [18],8%
same,growth inhibition,[8]; at 50.0 µM,39.5%
same,growth inhibition,[9]; at 1.2 µM,-3%
same,growth inhibition,[9]; at 3.7 µM,-1%
same,growth inhibition,[9]; at 11.0 µM,13%
same,growth inhibition,[9]; at 33.0 µM,25%
same,growth inhibition,[9]; at 100.0 µM,22%
same,growth inhibition,[10]; [17],-21%
same,growth inhibition,[10]; [18],16%
same,growth inhibition,[10]; at 50.0 µM,35.9%
same,growth inhibition,[11]; at 1.2 µM,-1%
same,growth inhibition,[11]; at 3.7 µM,-7%
same,growth inhibition,[11]; [17],-3%
same,growth inhibition,[11]; at 11.0 µM,8%
same,growth inhibition,[11]; at 33.0 µM,9%
same,growth inhibition,[11]; [18],8%
same,growth inhibition,[11]; at 50.0 µM,36.6%
same,growth inhibition,[11]; at 100.0 µM,7%
